Measured values as given in the supplement of paper PMC6555819.

system: VDR:RXRa (NR concentration 270 nM, RXRa partner concentration 90 nM); test: PBM binding z-score (relative to random genomic background probes); higher = stronger binding; sequences stand for … in GC…GCGATTGACAGCGTAGAATGAAGG
Protocol: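 Protein-binding microarray (Agilent 4x180K custom design, double-stranded 60-nt probes: 5' GC cap, 34-nt variable region, 24-nt constant primer region; full probe sequence given). Purified or IVT nuclear receptor:RXRα heterodimers (3:1 NR:RXRα, mostly 270:90 nM) or homodimers were incubated for 1 h in PBS with 2% milk and no ligand, then detected with Alexa488 antibodies. Fluorescence from o1-orientation probes (~5 replicates averaged) was converted to z-scores against 500 random hg19 background probes. Variable regions are seed direct-repeat (DR0–DR5) sites, all their single-nucleotide variants and half-site ablations.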

| Sequence | PBM binding z-score |
| --- | --- |
| CCTTTCGGGTCAAGGTTATAGCACGGGTGGTACG | 3.79 |
| GCTGCTAGGTCAGGTTGGTCAGCTCACGGGTACG | 0.52 |
| CCTCGGAGGACAGAAGGTCACAGCTGTCCGCTTT | 2.64 |
| AGAACGAGGGCAATGAGTTGATAGAACGGGTGGC | 5.04 |
| TATACAGGGTCAAAGGCCAGGGTACGAATGTCGA | 4.93 |
| GGAAGGAGGGCATTCGAGTTGATAGCATGGCGAT | 2.46 |
| TCTTGAAGATCAACAGGAGGTTAAGAAAGATCGA | 0.872 |
| TCATCTAGGTAAAGGTGAAAGTCGAACGATATGA | 0.95 |
| CAAACTAGGTCAAGGTCAAAGGCGGTTTGTGCCA | 4.87 |
| ACTAGCAGGCCGAGTTTGGGTCACTCAAACAAAG | 0.459 |
| ATCTCTAGGTAACAAGTTCAGTGACAGAGAGGAC | 1.97 |
| CCGACTGGGGCATAAGGTTTCCATAAGCCAGCCC | -0.182 |
| CCAGACAGTTGAAAGGTAACTCAGTCTGGTACGC | 0.591 |
| TAGCCTAGGTCAGATCGGGCCTGTATACGCTATA | 0.0712 |
| AGAATGAGGTTAAGATCAGGCAAACAGAATACAT | 1.23 |
| CCTATTAGTGGACCATAAGGGCAACCGAAGCTCG | 0.134 |
| CCTGTTAGTTGACCATAAGGGCAACCGAAGCTCG | 0.474 |
| AGAATGAGGTTACCAAAGACCAGGGAAACGCTTG | 1.32 |
| ATATGTAGGCTACATCCGGGTCATTCAGGCTATG | 2.92 |
| TCCGCTAGGTCAGTTGGTCAGCTAACGAGCTGCC | 0.232 |

| Sequence | PBM binding z-score |
| --- | --- |
| ATCTCTAGGTAAGACTCAGTACAGTGAAGAACGC | 0.435 |
| GATACAGGGTCAGCTAGCGGCCAGAGTATGGAAA | 2.49 |
| AACGAAAGGTCGAGGTGAGTATAGAGAAAGGGAA | 2.85 |
| ATCTCTAGGTAAGACTCAGTTCAGTCAAGAACGC | 0.989 |
| ACAGACAGGTGTGTGAAGGTAACTCAGCTGGACG | -0.572 |
| TAGCCTAGGTCATGCGGTCCAGTATAGTGTCGGC | 4.75 |
| TCTATTTGGTCAAAGGTCACACACTCGAAATGCG | 5.41 |
| CCTTACGGGTCACTGACACGTTATAGCATTTGGA | 3.23 |
| TAGCCTAGGTCAGATCGGGCCAGTATGCGCTATA | 0.446 |
| GCTCGGACGACAAGGTCAGAGCTTTGTCCGTAGA | 1.4 |
| AATACAGGGTAATCGTAGGCCAGAGTACGCACAG | 0.0104 |
| TCATATAGGTAAATGCTAGATGAAAGTCCGATCT | 0.802 |
| TCAGACAGGTGAAGGTAACTTAGGTACGCAGTCG | 1.02 |
| GATACAGGGTCAAGGCTAGAGTACGCGTATTGAT | 4.6 |
| CTGACTGGGGCAAAGGTTACCATACTCAGTACGA | 2.07 |
| TTACCAAGTTGAGCTGAGGTCGTTGATCCAACTC | 2.7 |
| TAGCCTACGTCATGCGGGCCAGTATAGTGTCGGC | -0.879 |
| AGAATGAGGTTATACGTAGATCAGGCAAGAAAGT | 1.46 |
| CCTGCTAGGTCATGGTAAGCTAATCTACAGTATG | 1.49 |
| AATACTGGGTCATCGTAGGCCAGAGTACGCACAG | 2.49 |
